Test results as given in the supplement of paper PMC10849652.
The full data set covers some 8,800 targets. This sample favours those with a hit. About 0.5% of all pairs of compound and target were hits. Unmarked numbers belong to inactive results.

Key:
Experiment in all cases: log2 fold change, soluble protein after heating vs DMSO (PISA); higher = thermal stabilisation; K562 lysate, 10 uM; active = over 0.2 and 3.5 SD of the protein, either way, in both replicates (recomputed)
erlotinib = compound: C#Cc1cccc(Nc2ncnc3cc(OCCOC)c(OCCOC)cc23)c1 [erlotinib]
Procedure, shortened: (§1)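 Log-two fold change in thermal stability relative to solvent controls is reported from duplicates. For each sample, crude K562 extract from dounce-homogenised pellets in PBS pH 7.4 with 1 mM MgCl2, at 1 mg/mL protein, was treated with 10 μM compound for 30 min. Aliquots heated for 3 min across 48°C-58°C were pooled, brought to 0.5% NP-40 at 4°C and cleared at 21,000xg for 90 min. The supernatant was quantified by TMTpro 16plex LC-MS/MS with channel sums equalised.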

[1] = compound: C/C(=N\NC(=O)C1=CC(=CC=C1)S(=O)(=O)N2CCOCC2)/C3=C(C=CC(=C3)Cl)O
Procedure, shortened: as §1

[2] = compound: C1=CC(=CC=C1C2=NC3=C(N2)C=C(C=C3)C(=O)N)OC4=CC=C(C=C4)Cl
Procedure, shortened: as §1

[3] = compound: C1=CC2=C(C=CC(=C2)/C=C\3/C(=O)NC(=NCC4=CC=CS4)S3)N=C1
Procedure, shortened: as §1

[4] = compound: C1=CC2=NC=CN=C2C=C1/C=C/3\C(=O)NC(=O)S3
Procedure, shortened: as §1

[5] = compound: C1=CC=C(C=C1)C2=NC(=C(N2)C3=CC=NC=C3)C4=CC(=C(C=C4)Cl)O
Procedure, shortened: as §1

[6] = compound: C1=CC=C2C(=C1)C3=NNC4=CC=CC(=C43)C2=O
Procedure, shortened: as §1

[7] = compound: C1CCN(C1)C(=O)NC2=CC=CC(=C2)NC3=NC=C(C(=N3)NCCC4=CN=CN4)Br
Procedure, shortened: as §1

[8] = compound: C1CN(CCC1(CC2=CC=C(C=C2)Cl)N)C3=NC=NC4=C3C=CN4
Procedure, shortened: as §1

IRAK-1-4 Inhibitor I = compound: C1COCCN1CCN2C3=CC=CC=C3N=C2NC(=O)C4=CC(=CC=C4)[N+](=O)[O-] [IRAK-1-4 Inhibitor I]
Procedure, shortened: as §1

ibrutinib = compound: C=CC(=O)N1CCC[C@@H](n2nc(-c3ccc(Oc4ccccc4)cc3)c3c(N)ncnc32)C1 [ibrutinib]
Procedure, shortened: as §1

[9] = compound: CC(=O)c1cnc2ccc(-c3cc(Cl)c(O)c(Cl)c3)nc2c1N[C@H]1CC[C@H](CN(C)C)CC1
Procedure, shortened: as §1

ralimetinib = compound: CC(C)(C)Cn1c(N)nc2ccc(-c3[nH]c(C(C)(C)C)nc3-c3ccc(F)cc3)nc21 [ralimetinib]
Procedure, shortened: as §1

[10] = compound: CC(C)(O)CC(=O)NCCn1ccc2ncnc(Nc3ccc(Oc4cccc(C(F)(F)F)c4)c(Cl)c3)c21
Procedure, shortened: as §1

[11] = compound: CC(C)C1=C2N=C(C=C(N2N=C1)NCC3=CC=CC=C3)NCCCCCCN
Procedure, shortened: as §1

[12] = compound: CC1=C(C(CC(=O)N1)C2=CC=C(C=C2)C(F)(F)F)C(=O)NC3=C(C=C4C(=C3)C=NN4)F
Procedure, shortened: as §1

[13] = compound: CC1=C(C2=C(C=C1)C(=O)C3=CC=CC=C3N2CCCN)C
Procedure, shortened: as §1

[14] = compound: CC1=C(C=C(C=C1)NC(=O)C2=CC(=CC=C2)C(C)(C)C#N)NC3=CC4=C(C=C3)N=CN(C4=O)C
Procedure, shortened: as §1

[15] = compound: CC1=C(C=C(C=C1)NC(=O)C2=CC(=CC=C2)N(C)C)NC(=O)C3=CC=C(C=C3)O
Procedure, shortened: as §1

[16] = compound: CC1=CC=C(C=C1)SC2=C3C=C(SC3=CN=C2)C(=O)N
Procedure, shortened: as §1

Chain of UniProt Q9BX10 (Q9BX10 whole entry, looked up): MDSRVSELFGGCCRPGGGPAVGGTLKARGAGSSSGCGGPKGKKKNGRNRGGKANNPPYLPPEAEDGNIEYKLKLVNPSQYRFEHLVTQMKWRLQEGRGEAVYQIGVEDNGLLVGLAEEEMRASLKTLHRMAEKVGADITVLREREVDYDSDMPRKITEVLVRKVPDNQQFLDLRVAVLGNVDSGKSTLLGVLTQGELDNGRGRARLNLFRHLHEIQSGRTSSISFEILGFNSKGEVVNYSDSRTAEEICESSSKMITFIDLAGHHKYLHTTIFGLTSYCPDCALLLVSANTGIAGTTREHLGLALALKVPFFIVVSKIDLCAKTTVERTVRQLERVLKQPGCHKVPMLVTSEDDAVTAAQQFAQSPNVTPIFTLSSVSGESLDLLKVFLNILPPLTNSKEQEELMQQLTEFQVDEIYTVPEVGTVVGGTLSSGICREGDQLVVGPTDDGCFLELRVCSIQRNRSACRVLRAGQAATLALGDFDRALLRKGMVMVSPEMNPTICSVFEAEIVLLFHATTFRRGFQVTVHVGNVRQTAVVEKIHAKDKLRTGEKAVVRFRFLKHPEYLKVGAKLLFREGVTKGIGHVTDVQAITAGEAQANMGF
Chain of UniProt P17096 (P17096 whole entry, looked up): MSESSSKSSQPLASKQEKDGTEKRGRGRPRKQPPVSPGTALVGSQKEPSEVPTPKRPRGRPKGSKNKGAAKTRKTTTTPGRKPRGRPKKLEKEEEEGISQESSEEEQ
Chain of UniProt Q8N201 (Q8N201 whole entry, looked up): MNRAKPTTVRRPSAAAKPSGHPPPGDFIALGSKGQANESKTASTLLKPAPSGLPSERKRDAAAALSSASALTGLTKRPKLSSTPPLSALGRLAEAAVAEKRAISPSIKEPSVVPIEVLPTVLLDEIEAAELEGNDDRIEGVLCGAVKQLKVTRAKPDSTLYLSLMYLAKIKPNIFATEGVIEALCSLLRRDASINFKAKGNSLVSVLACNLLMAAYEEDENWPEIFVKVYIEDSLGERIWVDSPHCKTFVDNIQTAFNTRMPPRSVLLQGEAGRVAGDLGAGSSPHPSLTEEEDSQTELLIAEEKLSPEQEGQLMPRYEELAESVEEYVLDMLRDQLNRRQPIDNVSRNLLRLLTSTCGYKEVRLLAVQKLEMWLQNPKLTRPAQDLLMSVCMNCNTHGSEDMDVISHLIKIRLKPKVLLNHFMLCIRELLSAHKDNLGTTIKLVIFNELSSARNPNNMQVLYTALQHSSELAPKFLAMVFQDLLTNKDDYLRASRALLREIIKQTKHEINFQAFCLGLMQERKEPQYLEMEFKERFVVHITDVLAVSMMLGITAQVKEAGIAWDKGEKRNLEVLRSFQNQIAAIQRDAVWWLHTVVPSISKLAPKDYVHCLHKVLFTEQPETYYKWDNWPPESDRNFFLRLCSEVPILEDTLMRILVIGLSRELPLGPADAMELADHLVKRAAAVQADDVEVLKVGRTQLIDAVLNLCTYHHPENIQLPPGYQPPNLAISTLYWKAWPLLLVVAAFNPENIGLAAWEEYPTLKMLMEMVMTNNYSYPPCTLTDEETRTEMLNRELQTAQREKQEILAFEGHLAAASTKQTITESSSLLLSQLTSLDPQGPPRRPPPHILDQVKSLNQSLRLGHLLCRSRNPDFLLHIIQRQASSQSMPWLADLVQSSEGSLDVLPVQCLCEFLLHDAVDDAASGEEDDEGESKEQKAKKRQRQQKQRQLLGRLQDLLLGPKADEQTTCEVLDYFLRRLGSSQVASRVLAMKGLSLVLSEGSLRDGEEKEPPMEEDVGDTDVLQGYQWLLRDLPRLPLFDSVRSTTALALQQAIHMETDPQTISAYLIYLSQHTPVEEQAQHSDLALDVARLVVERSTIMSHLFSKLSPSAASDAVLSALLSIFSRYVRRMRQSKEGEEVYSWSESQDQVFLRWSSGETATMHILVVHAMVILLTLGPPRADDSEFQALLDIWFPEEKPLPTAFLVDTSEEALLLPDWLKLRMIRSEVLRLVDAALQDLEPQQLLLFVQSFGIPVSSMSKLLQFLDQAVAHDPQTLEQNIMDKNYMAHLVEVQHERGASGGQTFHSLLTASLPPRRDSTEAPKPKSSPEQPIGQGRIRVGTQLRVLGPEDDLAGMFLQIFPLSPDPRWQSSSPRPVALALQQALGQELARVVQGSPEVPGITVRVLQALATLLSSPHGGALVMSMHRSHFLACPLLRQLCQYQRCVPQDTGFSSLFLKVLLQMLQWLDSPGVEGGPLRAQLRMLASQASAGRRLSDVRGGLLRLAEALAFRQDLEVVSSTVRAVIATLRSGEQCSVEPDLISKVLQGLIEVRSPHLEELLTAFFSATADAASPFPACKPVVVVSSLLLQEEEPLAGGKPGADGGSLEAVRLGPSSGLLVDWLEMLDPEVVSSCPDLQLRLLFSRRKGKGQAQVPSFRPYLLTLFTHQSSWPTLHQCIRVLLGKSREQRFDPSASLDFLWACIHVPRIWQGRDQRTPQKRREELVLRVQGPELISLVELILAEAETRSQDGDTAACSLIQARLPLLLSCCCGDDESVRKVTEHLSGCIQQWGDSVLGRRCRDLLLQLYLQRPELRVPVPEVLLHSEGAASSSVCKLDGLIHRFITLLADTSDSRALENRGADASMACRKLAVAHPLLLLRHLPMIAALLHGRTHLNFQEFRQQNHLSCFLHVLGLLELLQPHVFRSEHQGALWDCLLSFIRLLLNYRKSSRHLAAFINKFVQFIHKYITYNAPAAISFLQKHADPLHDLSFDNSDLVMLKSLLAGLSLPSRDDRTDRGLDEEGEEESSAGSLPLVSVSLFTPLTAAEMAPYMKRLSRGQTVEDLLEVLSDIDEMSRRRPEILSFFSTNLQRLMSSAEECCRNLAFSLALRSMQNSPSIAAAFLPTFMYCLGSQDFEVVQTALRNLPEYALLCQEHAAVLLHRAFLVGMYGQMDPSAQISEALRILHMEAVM
Chain of UniProt Q9Y6M1 (Q9Y6M1 whole entry, looked up): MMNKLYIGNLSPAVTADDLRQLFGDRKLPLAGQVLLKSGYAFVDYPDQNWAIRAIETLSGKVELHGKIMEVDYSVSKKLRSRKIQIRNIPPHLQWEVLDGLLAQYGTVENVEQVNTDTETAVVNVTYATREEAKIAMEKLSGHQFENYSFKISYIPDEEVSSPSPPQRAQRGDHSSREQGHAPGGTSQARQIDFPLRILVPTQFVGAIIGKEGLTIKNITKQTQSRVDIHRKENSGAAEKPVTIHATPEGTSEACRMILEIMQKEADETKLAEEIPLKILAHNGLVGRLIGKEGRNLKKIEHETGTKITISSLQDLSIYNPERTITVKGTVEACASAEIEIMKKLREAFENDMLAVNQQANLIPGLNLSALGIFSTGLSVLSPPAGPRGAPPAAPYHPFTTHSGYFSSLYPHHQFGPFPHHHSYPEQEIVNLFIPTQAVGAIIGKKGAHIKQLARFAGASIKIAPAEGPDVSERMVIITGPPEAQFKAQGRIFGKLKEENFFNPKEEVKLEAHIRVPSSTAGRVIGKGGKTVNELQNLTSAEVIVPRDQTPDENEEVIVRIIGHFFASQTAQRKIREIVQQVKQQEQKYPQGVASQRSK
Chain of UniProt Q99795 (Q99795 whole entry, looked up): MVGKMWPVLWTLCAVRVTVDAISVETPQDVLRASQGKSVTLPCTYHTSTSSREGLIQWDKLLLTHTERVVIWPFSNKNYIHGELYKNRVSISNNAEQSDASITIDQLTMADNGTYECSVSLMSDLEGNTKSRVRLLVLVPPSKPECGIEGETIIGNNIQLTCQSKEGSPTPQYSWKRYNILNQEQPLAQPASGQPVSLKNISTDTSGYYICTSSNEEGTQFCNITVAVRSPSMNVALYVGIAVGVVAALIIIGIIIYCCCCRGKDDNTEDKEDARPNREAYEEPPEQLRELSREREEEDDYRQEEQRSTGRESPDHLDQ
Chain of UniProt Q6AI08 (Q6AI08 whole entry, looked up): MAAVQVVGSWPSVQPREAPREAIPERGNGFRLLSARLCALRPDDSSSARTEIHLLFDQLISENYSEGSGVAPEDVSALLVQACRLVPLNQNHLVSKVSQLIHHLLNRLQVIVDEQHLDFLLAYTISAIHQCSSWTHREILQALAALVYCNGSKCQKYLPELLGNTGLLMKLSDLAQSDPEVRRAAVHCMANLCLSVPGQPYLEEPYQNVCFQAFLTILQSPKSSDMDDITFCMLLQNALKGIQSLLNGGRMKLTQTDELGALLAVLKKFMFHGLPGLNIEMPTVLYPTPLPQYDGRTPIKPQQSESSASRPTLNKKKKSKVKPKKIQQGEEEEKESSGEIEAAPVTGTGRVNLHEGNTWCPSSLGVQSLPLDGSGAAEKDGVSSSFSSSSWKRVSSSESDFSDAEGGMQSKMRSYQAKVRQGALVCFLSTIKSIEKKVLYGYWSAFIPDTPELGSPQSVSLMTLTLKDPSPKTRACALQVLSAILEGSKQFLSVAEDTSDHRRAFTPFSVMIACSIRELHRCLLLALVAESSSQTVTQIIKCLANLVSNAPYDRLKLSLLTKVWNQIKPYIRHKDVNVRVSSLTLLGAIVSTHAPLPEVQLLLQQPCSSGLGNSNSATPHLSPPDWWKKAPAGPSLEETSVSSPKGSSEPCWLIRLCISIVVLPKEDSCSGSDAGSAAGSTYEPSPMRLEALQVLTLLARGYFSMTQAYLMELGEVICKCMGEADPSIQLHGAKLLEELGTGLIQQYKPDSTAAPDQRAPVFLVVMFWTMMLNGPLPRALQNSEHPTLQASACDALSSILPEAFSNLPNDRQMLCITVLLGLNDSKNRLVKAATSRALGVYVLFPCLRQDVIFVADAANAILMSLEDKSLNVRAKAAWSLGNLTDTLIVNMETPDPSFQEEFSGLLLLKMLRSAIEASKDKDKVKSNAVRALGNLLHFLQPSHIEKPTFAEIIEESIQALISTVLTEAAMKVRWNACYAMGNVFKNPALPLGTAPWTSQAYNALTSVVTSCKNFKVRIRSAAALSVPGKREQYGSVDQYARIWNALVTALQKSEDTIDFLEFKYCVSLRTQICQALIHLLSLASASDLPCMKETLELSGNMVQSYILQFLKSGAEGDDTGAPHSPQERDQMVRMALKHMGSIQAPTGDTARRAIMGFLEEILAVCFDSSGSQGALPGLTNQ

Target	log2 fold change (erlotinib)	log2 fold change [1]	log2 fold change [2]	log2 fold change [3]	log2 fold change [4]	log2 fold change [5]	log2 fold change [6]	log2 fold change [7]	log2 fold change [8]	log2 fold change (IRAK-1-4 Inhibitor I)	log2 fold change (ibrutinib)	log2 fold change [9]	log2 fold change (ralimetinib)	log2 fold change [10]	log2 fold change [11]	log2 fold change [12]	log2 fold change [13]	log2 fold change [14]	log2 fold change [15]	log2 fold change [16]
IGF2BP2 (UniProt Q9Y6M1)	0.022	0.049	-0.041	-0.032	0.031	0	-0.08	-0.023	0.051	-0.022	0.035	0.007	0.056	0.035	0.007	-0.008	-0.036	-0.075	0.006	0.056
HNRNPUL2 (UniProt Q1KMD3)	-0.006	-0.002	0.02	-0.004	-0.035	-0.006	-0.014	-0.001	-0.022	-0.003	-0.019	-0.674 (active)	-0.018	-0.02	0.021	-0.022	-0.03	0.011	0.032	0
GTPBP2 (UniProt Q9BX10)	-0.008	-0.051	-0.05	-0.002	-0.011	0.02	-0.032	-0.058	-0.017	0.023	0.008	-0.123	0.042	-0.035	0	0.004	-0.018	0	0.047	-0.032
HERC2 (UniProt O95714)	0.014	0.174	0.115	0.007	0.01	0.042	-0.061	-0.016	-0.001	-0.033	0.001	0.053	0.002	0.02	0.082	0.028	-0.063	0.021	0.041	0.015
H4C1 (UniProt P62805)	0.065	0.499	-0.023	-0.042	-0.024	0.252	-0.008	0.067	-0.052	-0.067	0.055	-0.008	-0.078	-0.037	-0.046	0.075	-0.082	0.011	-0.022	0.008
HEATR6 (UniProt Q6AI08)	-0.033	0.024	-0.002	0.022	0.085	-0.006	-0.026	-0.03	-0.007	-0.028	0.045	-0.036	0.064	-0.031	-0.051	0.033	-0.069	-0.004	0.083	-0.009
HMGA1 (UniProt P17096)	-0.037	-0.053	-0.001	-0.026	-0.053	-0.007	0.026	0.036	0.013	-0.022	0.004	-0.022	-0.024	-0.043	0.002	-0.03	0.075	-0.008	-0.023	-0.017
INTS1 (UniProt Q8N201)	0.016	0.063	0.013	-0.071	-0.017	0.027	-0.097	-0.01	0.025	0.016	-0.103	0.177	0.053	-0.007	-0.052	-0.052	0.038	-0.032	0.035	0.026
GPA33 (UniProt Q99795)	-0.014	0.082	-0.002	-0.091	-0.032	-0.05	-0.151	0.001	0.046	0.024	0.037	-0.029	0.188	-0.123	-0.067	-0.091	0		-0.024	0.026
